{"source": "PubChem BioAssay (Tox21)", "note": "Values joined by “and” are separate entries in the source; they are usually repeats but may differ in a detail not shown here. Equal values may be shown once. Inconclusive results are not listed. Entries that show only a call come without a potency. Values without a mark were called inactive. Active and inactive are the calls of the source. Calls follow the shape of the dose curve; as a rule, active = well fitted cell-killing curve with a large enough effect in the repeat runs; inconclusive = weak or mixed curves, or effect the other way; inactive = no such curve, though single readings can be large or run the other way. Potency is read from the fitted curve at half-maximal effect.", "data": [{"experiment": "qHTS assay to identify small molecule antagonists of the glucocorticoid receptor (GR) signaling pathway - cell viability counter screen (AID 720693); also: nearly all actives have a fitted effect of over 55% in size", "settings": "GR-bla HeLa viability, CellTiter-Glo luminescence, 18 h, with 5 nM dexamethasone present; series mostly up to 58.5 µM; viability change, negative = cytotoxic: at the top concentration", "text": "National Center for Advancing Translational Sciences [NCATS]\nNIH Chemical Genomics Center [NCGC]\nU.S. Environmental Protection Agency [EPA]\nNational Institutes of Environmental Health Sciences [NIEHS]\nNational Toxicology Program [NTP]\nU.S. Food and Drug Administration [FDA]\nThe Glucocorticoid receptor (GR) is one of the members of the nuclear receptor family of ligand-dependent transcription factors. GR plays a critical role in carbohydrate, protein and lipid metabolisms and programmed cell death. CellSensor GR-bla HeLa cell line (Invitrogen) contains a beta-lactamase reporter gene under the control of the glucocorticoid response element stably integrated into HeLa cells, a cervical cancer cell line that expresses glucocorticoid receptor. The activation of the reporter gene under culture conditions can be detected by fluorescence intensity. This cell line has been used to screen the Tox21 10K compound library and to identify the compounds that inhibit the GR signaling. The cytotoxicity of the Tox21 compound library against the GR-bla HeLa cell line was tested in parallel by measuring the cell viability using CellTiter-Glo assay in the same wells.\nTox21 Assay Protocol Summary:\nThe GR-bla HeLa cells were dispensed at 1500 cells/5 ul/well in 1536-well black wall/clear bottom plates using a Multidrop Combi (ThermoFisher Scientific, Waltham, MA) dispenser. After the assay plates were incubated at a 37 C/5% CO2 incubator for 4 hours, 23 nL of compounds dissolved in DMSO, positive controls or DMSO only was transferred to the assay plate by a pintool station (Kalypsys, San Diego, CA), followed by addition of 1 uL of dexamethasone (5 nM, final concentration in the well). The plates were incubated at 37 C for 18 hours. After 1 uL of LiveBLAzerTM B/G FRET substrate was added using a Flying Reagent Dispenser (Aurora Discovery, San Diego, CA), the plates were incubated at room temperature (RT) for 2 hours, and fluorescence intensity was measured by an Envision plate reader (PerkinElmer, Shelton, CT). After measurement of bla assay, 3 ul CellTiter-Glo (Promega, Madison, WI) was added to measure the cytotoxicity and the plates were then incubated at RT for 30 min. The luminescence was measured using a ViewLux (Perkin Elmer) plate reader.", "values": [{"smiles": "Oc1ccc(Cl)cc1Cl", "Potency": "inactive"}, {"smiles": "CCC/C=N/O", "Potency": "inactive"}, {"smiles": "CNC(=O)CSP(=S)(OC)OC", "Potency": "inactive"}, {"smiles": "Nc1ccc([N+](=O)[O-])cc1N", "Potency": "inactive"}, {"smiles": "OC(c1ccc(Cl)cc1)(c1cncnc1)c1ccccc1Cl", "note": "(stereo not given)", "Potency": "inactive"}, {"smiles": "O=S(=O)(O)C(F)(F)C(F)(F)C(F)(F)C(F)(F)C(F)(F)C(F)(F)C(F)(F)C(F)(F)F", "Potency": "inactive"}, {"smiles": "O=P(OCCCl)(OCCCl)OCCCl", "Potency": "inactive"}, {"smiles": "Clc1ccccc1-c1nnc(-c2ccccc2Cl)nn1", "Potency": "inactive"}, {"smiles": "COP(=S)(OC)Oc1ccc(Sc2ccc(OP(=S)(OC)OC)cc2)cc1", "Potency": "inactive"}, {"smiles": "Cc1cc(Cl)ccc1N=CN(C)C", "Potency": "inactive"}, {"smiles": "CCN(CC)C(=O)C(C)Oc1cccc2ccccc12", "note": "(stereo not given)", "Potency": "inactive"}, {"smiles": "CN(C)c1ccccc1", "Potency": "inactive"}, {"smiles": "CC1=C(C(=O)Nc2ccccc2)SCCO1", "Potency": "inactive"}, {"smiles": "O=C1Nc2ccc(Cl)cc2C(c2ccccc2)=NC1O", "note": "(stereo not given)", "Potency": "inactive"}, {"smiles": "CCOP(=O)(OCC)OCC", "Potency": "inactive"}, {"smiles": "CC(C)(O)C#N", "Potency": "inactive"}, {"smiles": "CCC1(c2ccc(N)cc2)CCC(=O)NC1=O", "note": "(stereo not given)", "Potency": "inactive"}, {"smiles": "Cc1ccc(N=CN(C)C=Nc2ccc(C)cc2C)c(C)c1", "viability change, negative = cytotoxic": "1.57%"}, {"smiles": "CCC(=O)Nc1ccc(Cl)c(Cl)c1", "Potency": "inactive"}, {"smiles": "c1ccc(C2CO2)cc1", "note": "(stereo not given)", "Potency": "inactive"}, {"smiles": "CS(=O)(=O)NC(=O)c1cc(Oc2ccc(C(F)(F)F)cc2Cl)ccc1[N+](=O)[O-]", "Potency": "inactive"}, {"smiles": "S=c1[nH]c2ccccc2[nH]1", "Potency": "inactive"}, {"smiles": "CC(C)Nc1nc(Cl)nc(NC(C)C)n1", "Potency": "inactive"}, {"smiles": "COc1ccc(O)c(C(C)(C)C)c1", "Potency": "inactive"}, {"smiles": "ClCc1ccccn1", "Potency": "inactive"}, {"smiles": "CC(C)(O)C(=O)Nc1ccc([N+](=O)[O-])c(C(F)(F)F)c1", "Potency": "inactive"}, {"smiles": "CCC[CH2][Sn]([Cl])([Cl])[CH2]CCC", "Potency": "6.24 µM (active) and 6.16 µM (active)"}, {"smiles": "C=C(C)C#N", "Potency": "inactive"}, {"smiles": "COc1ccc(CO)cc1", "Potency": "inactive"}, {"smiles": "O=C(O)CF", "Potency": "inactive"}, {"smiles": "Cl", "viability change, negative = cytotoxic": "-4.96% [at 78.9 µM]"}, {"smiles": "C=CC(=O)OCC(CC)(COC(=O)C=C)COC(=O)C=C", "Potency": "12.6 µM (active) and 11 µM (active)"}, {"smiles": "Clc1cccc(C(Cl)(Cl)Cl)n1", "Potency": "inactive"}, {"smiles": "CN(C)c1nc(=O)n(C2CCCCC2)c(=O)n1C", "Potency": "inactive"}, {"smiles": "COP(=S)(OC)Oc1ccc(S(=O)(=O)N(C)C)cc1", "Potency": "inactive"}, {"smiles": "CC(C)(c1ccccc1)c1ccc(O)cc1", "viability change, negative = cytotoxic": "-20.7%"}, {"smiles": "C[C@]12CC[C@H]3[C@@H](CCC4=CC(=O)CC[C@@H]43)[C@@H]1CC[C@@H]2O", "viability change, negative = cytotoxic": "-26.2%"}, {"smiles": "Cc1cccc(N=Nc2ccc(N(C)C)cc2)c1", "Potency": "inactive"}, {"smiles": "CC1(C)C(C(=O)OC(C#N)c2cccc(Oc3ccccc3)c2)C1(C)C", "note": "(stereo not given)", "Potency": "inactive"}, {"smiles": "N#CCCCCC#N", "Potency": "inactive"}]}]}
